The full list was thinned out, with hits kept by preference.
IDH1 mut inh = inhibitors of IDH1 R132H reductase, primary screen, biochemical, plate reader, single point; Isocitrate dehydrogenase [NADP] cytoplasmic (Homo sapiens), O75874; diaphorase/resazurin fluorescence, 60 min; inhibition, % at 10 µM; 70,000 tested, 0.18% active; in the data active = inhibition above about 34%
Numbers stand for hits; 0 = inactive.

SMILES	IDH1 mut inh
CC(/C=C/C(=O)NO)=C\c1ccccc1OC[C@@H]1C=C2c3cccc4[nH]cc(c34)C[C@H]2N(C)C1	0
CN1CCc2cc(O)cc3c2[C@H]1Cc1ccc(O)c(O)c1-3	0
CCCN1CCc2cc(O)cc3c2[C@H]1Cc1ccc(O)c(O)c1-3	44
